Results filed as inconclusive are left out. The source made the active and inactive calls. The call rests on the fitted dose curve; in most records, active means well fitted cell-killing curve with a large enough effect; inconclusive means small, poorly fitted or top-dose-only effect, or effect the other way; inactive means flat fitted curve, though single readings scatter.
Test system: Tov112D
Test: Primary qHTS to identify gynecologic anti-cancer compounds using libraries of approved drugs and bioactive compounds (AID 1345084); further: nearly all actives have a fitted effect of over 55% in size
Settings: Gynecologic cancer cell panel viability, ATPlite luminescence, 48 h; series mostly up to 57.5 µM; activity change, negative = cytotoxicity: at the top concentration
In short: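 ATP-based viability (ATPlite), 1,000 cells/well, 16 h pre-incubation, 48 h compound at 37 C, 5% CO2, 15 min RT before read.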
On the % scale 0 is the no-effect control and ±100 the full control effect.

SMILES	activity change, negative = cytotoxicity
O=C(OCC(COC(=O)c1cccnc1)(COC(=O)c1cccnc1)COC(=O)c1cccnc1)c1cccnc1	-1.89% (inactive)
O=P(O)(O)OCC(O)CO (centres undefined)	5.11% (inactive)
CC(C)C(C)(C)C(C)(C)C(C)(C)S	2.81% [at 116 µM] (inactive)
CCOC(=O)NNc1ccc(N(CC)CC(C)O)nn1 (centres undefined)	-7.78% (inactive)
O=C(Oc1ccccc1)c1cccc(C(=O)Oc2ccccc2)c1	6.35% [at 116 µM] (inactive)
CCNC(=O)NCCCOc1cccc(CN2CCCCC2)c1	13.1% (inactive)
CC(=O)OCC[N+](C)(C)C	2.06% (inactive)
Nc1c[n+](N2CCOCC2)no1	4.69% (inactive)
O=C1CC[C@H](C(=O)N2CCCCC2)N1	5.57% (inactive)
COc1ccccc1OCC1CNC(=O)O1 (centres undefined)	12.7% (inactive)
c1ccc2occc2c1	3.93% [at 116 µM] (inactive)
O=C(Oc1ccccc1)c1ccccc1O	2.67% (inactive)
CC(C(=O)O)c1ccc(/C=C2\CCCCC2=O)cc1 (centres undefined)	4.76% (inactive)
Cc1nc([N+](=O)[O-])cn1-c1ccc([N+](=O)[O-])cc1	-7.79% (inactive)
CC(COc1ccccc1)NN (centres undefined)	6.79% (inactive)
C1N2CN3CN1CN(C2)C3	1.67% (inactive)
O=C(CCCCCCCCC#CI)Oc1ccccc1	11.7% (inactive)
O=C(c1ccccc1)c1ccccc1	4.71% (inactive)
CC(=O)OCC(=O)[C@@]1(O)[C@H](OC(C)=O)C[C@H]2[C@@H]3CCC4=CC(=O)C=C[C@]4(C)[C@@]3(F)[C@@H](O)C[C@@]21C	8.45% (inactive)
CC1c2ccccc2CN1NC(=O)c1ccc(Cl)c(S(N)(=O)=O)c1 (centres undefined)	-3.88% (inactive)

SMILES	activity change, negative = cytotoxicity
CN1C(=O)c2ccccc2C1=O	5.75% [at 116 µM] (inactive)
CC(C)(C)C(=O)OCOC(=O)C1N2C(=O)CC2S(=O)(=O)C1(C)C (centres undefined)	5.45% (inactive)
CO/N=C(/C(=O)N[C@@H]1C(=O)N2C(C(=O)O)=C(Cn3nnc(C)n3)CS[C@H]12)c1csc(N)n1	-2% (inactive)
CCOc1ccc(NS(=O)(=O)c2ccc(N)cc2)nn1	5.78% (inactive)
Cc1ccc(O)cc1	-7.03% (inactive)
C[N+]1(CC2COC(c3ccccc3)(c3ccccc3)O2)CCCCC1 (centres undefined)	-32.8% [at 25.3 µM] (inactive)
CC(C)(C)C(O)/C=C/c1ccc2c(c1)OCO2 (centres undefined)	9.62% (inactive)
CO/N=C(/C(=O)N[C@@H]1C(=O)N2C(C(=O)OCOC(=O)C(C)(C)C)=C(C)CS[C@H]12)c1csc(N)n1	-10.4% (inactive)
CC(C)=CCC/C(C)=C/CC/C(C)=C/CCC(=O)OC/C=C(\C)CCC=C(C)C	9.85% (inactive)
CCOC(=O)Cn1cccc1-c1nc(-c2ccc(OC)cc2)c(-c2ccc(OC)cc2)s1	11.7% (inactive)
OCc1cccnc1	2.28% (inactive)
CC(C)(C)c1nnc(NS(=O)(=O)c2ccccc2)s1	9.13% (inactive)
O=C(O)CCCC[C@@H]1SC[C@@H]2NC(=O)N[C@@H]21	-11.3% (inactive)
O=C(O)[C@H](O)[C@@H](O)[C@H](O[C@@H]1O[C@H](CO)[C@H](O)[C@H](O)[C@H]1O)[C@H](O)CO	-5.74% (inactive)
N[C@@H](Cc1cc(I)c(O)c(I)c1)C(=O)O	-0.842% (inactive)
CC1CN(c2cc3c(cc2F)c(=O)c(C(=O)O)cn3-c2ccc(F)cc2F)CCN1 (centres undefined)	-5.84% [at 6.55 µM] (inactive)
Brc1ccccc1-c1ccccc1	0.98% [at 116 µM] (inactive)
CCC(C(=O)NC(=O)NC(C)=O)c1ccccc1 (centres undefined)	-1.69% (inactive)
C1=CC2C3C=CC(C3)C2C1 (centres undefined)	10.2% [at 116 µM] (inactive)

Source: PubChem BioAssay (NCATS)
